Inconclusive results are not listed. A call without a number means that no potency is given here. Calls of active or inactive are those of the source. The call rests on the fitted dose curve; in most records, active means well fitted activation curve with a large enough effect; inconclusive means small, poorly fitted or top-dose-only effect; inactive means no such curve, though single readings can be large or run the other way.
Assay: qHTS Assay for Identifying a Potential Treatment of Ataxia-Telangiectasia: Secondary assay (no NCS) hit validation;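 further: phosphorylated KAP1 signal as a proxy for ATM-like kinase activity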
Conditions: A-T patient fibroblasts, AlphaLISA, no DNA damage added, 90 min; series mostly up to 76.9 µM
Description: NIH Chemical Genomics Center [NCGC]
NIH Molecular Libraries Probe Centers Network [MLPCN]
Assay Submitter (PI): Wei Zheng and Yosef Shiloh
Ataxia-telangiectasia (A-T) is a devastating and progressive disease for which, there is no cure. Although A-T is a multisystem disease, it is stereotyped characterized by its neurological symptoms such as truncal ataxia, due to cerebellar cortical degeneration of the Purkinje and granule cells. Other symptoms of A-T are telangiectasias (dilated blood vessels), primary immunodeficiency, marked sensitivity to ionizing radiation (IR), chromosomal instability and predisposition to cancer.
The underlying genetic cause of A-T is null mutations in the ATM (A-T mutated) gene. ATM is a nuclear serine/threonine kinase that functions as a master regulator of the cellular responses to double strand breaks (DSBs) in the DNA. Upon activation by DSBs, ATM phosphorylates a plethora of downstream targets, including KAP-1 on […]. KAP-1 phosphorylation occurs shortly in response to DSBs and mediates global chromatin relaxation, which facilitates DSB repair. To screen for small molecules that will compensate for the loss of ATM in cells derived from A-T patients, we monitored KAP-1 phosphorylation as a readout for ATM-like activity using an AlphaLISA assay. This secondary assay omits NCS, which creates double-stranded DNA breaks.
Step,Parameter,Value,Description
1. Cell Plating, 3 ul, 500 cells/well in OPTI-MEM, 1% FBS, 1% Pen/Strep
3. Library compounds, 23 nl, 76.7 - 0.61uM dilution series final concentration
4. Incubation, 60 min, 37C, 5% CO2, 95% humidity
6. Incubation, 30 min, 37C, 5% CO2, 95% humidity
7. Reagent, 1 ul, Premixed detection reagents and lysis buffer
8. Reagent, 1 ul, 0.6% Antifoam A
9. Incubation, 6 hr, 25C, 95% humidity
10. Readout, EnVision, EnVision plate reader. AlphaScreen 1536-well protocol
Cells were plated using medium-binding white solid-bottom tissue culture treated Kalypsys plates. Multidrop dispense of 3 uL of F2112 (hTERT immortalized A-T patient fibroblast cells). Detection reagent and lysis buffer was 3.75nM Rab-a-pKAP1 antibody bound to 75 ng/ul AlphaScreen SA donor bead, 3.75 nM Biot-M-a-KAP1 antibody bound to AlphaLISA protein A acceptor bead, 0.5x protease inhibitor cocktail and 0.25x PerkinElmer lysis buffer. EnVision protocol for 1536-well AlphaScreen read (30ms excitation, 100ms read), about 10 min/plate.
With `CCN(CC)S(=O)(=O)c1ccc(C(=O)NC2CN3CCC2CC3)cc1` (stereo not drawn) the Potency was “inactive”. In the case of `CC1(C)C[C@H]2C=C(C=O)[C@]3(C=O)C[C@]3(C)[C@H]2C1`, the Potency is reported as “inactive”. With `S=c1[nH]nc(Cn2c(-c3ccccn3)nc3ccccc32)n1-c1ccc2c(c1)OCCO2` the Potency was 41.2 µM (active). With `CCN(CC)S(=O)(=O)c1cccc(N=Nc2c(O)n(CC)c(=S)n(CC)c2=O)c1` the Potency was 18.4 µM (active). With `CN1CCCC(C(O)(c2ccccc2)c2ccccc2)C1` (stereo not drawn) the Potency was “inactive”. For `COC(=O)C1=C(c2ccc(OCc3ccccc3)cc2)C[C@@H]2CC[C@H]1N2C(=O)NCc1cccc(C(F)(F)F)c1`, the Potency was 4.12 µM (active). With `Cc1nc2ccccc2c(=O)n1-c1ccc(F)cc1F` the Potency was “inactive”. For `O=C1Nc2ccccc2C1Cc1nc2ccccc2c(=O)n1-c1ccccc1` (stereo not drawn), the Potency was “inactive”. With `Cc1ccc(-n2c(O)c(C=NCC3CCCO3)c(=O)[nH]c2=O)c(C)c1` (stereo not drawn) the Potency was “inactive”. For `CC(C)c1ccc(-n2c(O)c(C=NC(CCS(C)=O)C(=O)O)c(=O)[nH]c2=S)cc1` (stereo not drawn), the Potency was “inactive”. With `Cc1cccc(N2C(=O)NC(=O)/C(=C\C=C\c3ccco3)C2=O)c1` the Potency was “inactive”. In the case of `CCN1C(=O)N(CC)C(=O)C2(Cc3ccccc3N3CCN(c4ccccc4)CC32)C1=O` (stereo not drawn), the Potency is reported as “inactive”. With `CCCCC(=O)N/N=C/c1c(O)n(CCC2=CCCCC2)c(=O)[nH]c1=O` the Potency was 14.6 µM (active). In the case of `Cc1cc(O)c2c(c1)C(=O)C13C(=C2O)C(=O)[C@H]2[C@@H](O)[C@@H]1[C@H]1[C@H](O)[C@@H]3C(=O)C3=C(O)c4c(O)cc(C)cc4C(=O)C312` (stereo partly drawn), the Potency is reported as “inactive”. For `CCc1ccc(N2C(=O)NC(=O)/C(=C\C=C\c3ccco3)C2=O)cc1`, the Potency was “inactive”. For `CN1CCN(c2ccc([N+](=O)[O-])c3no[n+]([O-])c23)CC1`, the Potency was “inactive”. In the case of `Cc1ccc(C)c(NP(=O)(Oc2ccccc2)Oc2ccccc2)c1`, the Potency is reported as “inactive”. With `C/C=C/c1ccc2c(c1)OCO2` the Potency was “inactive”.
Potency means the concentration at half of the fitted maximal effect.
